Shiga inhibitor – blocks Shiga toxin action in Vero cells. Vero cells, Shiga toxin protein synthesis inhibition reporter. inhibition, % at 38.7 µM. 290,000 tested, 9.2% active. AID 2315; in the data active = inhibition mostly above about 28%, no sharp cut-off; inactive = mostly below about 43%
MARV entry inh – Marburg virus entry inhibition; Marburg virus pseudotyped entry inhibition, cell reporter; Potency, µM (titrated, usually from 37.8 µM), actives largely listed as inhibitors; 300,000 tested, 1.8% active; AID 540276; calls by dose curve; tested in HEK293 cells
Lassa entry inh – Lassa virus entry inhibition; 300,000 tested, 1.2% active; Potency, µM (titrated, usually from 37.9 µM), most hits filed as inhibitors; Lassa virus pseudotype entry inhibition, cell reporter; calls by dose curve; tested in HEK293 cells; also: nearly all actives have a fitted effect of over 50% in size
Cycloheximide cs – affects cycloheximide protein synthesis inhibition readout, counter-screen. cell reporter, cycloheximide protein synthesis inhibition counterscreen. max response, %. 300,000 tested, 12% active; in the data active = max response mostly above about 13%, no sharp cut-off; inactive = mostly below about 14%; also: read at 38.3 µM for the half of the compounds with a filed dose
Pf growth 48h – inhibits P. falciparum growth in the first generation, 48 h; P. falciparum luciferase growth in erythrocytes, 48 h; Potency, µM (titrated, usually from 28.7 µM), actives largely listed as inhibitors; 310,000 tested, 5.9% active; AID 504832
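Erythrocytes infected with P. falciparum carrying an integrated firefly luciferase reporter (2% hematocrit, 0.1% parasitemia final) were exposed to compounds in RPMI 1640 with 0.5% Albumax at 37 C, 5% CO2. Growth inhibition was scored as reduced luminescence.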
Pf growth 96h – P. falciparum growth inhibition at 96 hours; 320,000 tested, 6.9% active; Potency, µM (highest dose often 28.7 µM), usual class: inhibitors; P. falciparum luciferase reporter growth, 96 h
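96 h incubation, 37 C, 5% CO2, of luciferase-reporter P. falciparum-infected RBCs (2% hematocrit, 0.05% parasitemia final) with test compounds; endpoint luminescence.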
Of the large screens only hits and unclear results are named; the others gave an inactive call. The list is not random: actives were taken first. Their share in the collection is about 19%. Unless noted, calls follow the shape of the dose curve; as a rule, active = well fitted inhibition curve with a large enough effect; inconclusive = small, poorly fitted or top-dose-only effect, or another doubt; inactive = no such curve, though single readings can be large or run the other way.

CCC(C)NC(=O)Cn1c(COc2ccc(Cl)cc2Cl)nc2ccccc21 (centres undefined)	Shiga inhibitor 39, MARV entry inh inconclusive, Cycloheximide cs 33
CS(=O)(=O)N1CCN(c2ccc([N+](=O)[O-])cc2C(F)(F)F)CC1	Cycloheximide cs 8.9
CC1CCc2c(C(=O)Nc3ccccn3)csc2C1 (centres undefined)	Shiga inhibitor 70, Cycloheximide cs 47 (no result: MARV entry inh, Lassa entry inh)
CCn1c(O)c(C=Nc2ccccc2)sc1=S	Shiga inhibitor 85, MARV entry inh inconclusive, Cycloheximide cs 38
CC(=O)c1cccc(NC(=O)c2cc3nc(C)cc(C)n3n2)c1	Shiga inhibitor 53, MARV entry inh inconclusive, Cycloheximide cs 27 (no result: Pf growth 96h)
CCOC(=O)c1nnn(-c2nonc2N)c1C	none (no result: Pf growth 48h)
Cc1cc(Nc2ccc(C)c(C)c2)c2ccccc2n1	MARV entry inh 3.2µM, Pf growth 48h inconclusive, Pf growth 96h inconclusive
CCN(CC)c1ccc(NC(=O)c2cc(S(=O)(=O)N3CCc4ccccc43)cn2C)c(C)c1	none (no result: Shiga inhibitor, MARV entry inh, Cycloheximide cs, Pf growth 48h, Pf growth 96h)
CCC1CSC(Nc2ccc(C(=O)/C=C/c3cccc(C)c3)cc2)=N1 (centres undefined)	MARV entry inh inconclusive, Cycloheximide cs 13.0, Pf growth 96h inconclusive
COc1cc(/C=c2\sc3n(c2=O)C(c2ccccc2)C(c2ccccc2)=NN=3)ccc1O (centres undefined)	Lassa entry inh inconclusive, Pf growth 48h 4.65µM, Pf growth 96h 4.15µM
CCC(C)(C)C1CCc2nc3ccccc3c(C(=O)OC(C)C(=O)Nc3c(C)n(C)n(-c4ccccc4)c3=O)c2C1 (centres undefined)	MARV entry inh inconclusive, Lassa entry inh inconclusive, Pf growth 48h inconclusive, Pf growth 96h 10µM
CCSc1nnc(Cn2c(=O)sc3ccccc32)n1-c1ccc(OC)cc1	Pf growth 96h inconclusive (no result: MARV entry inh, Lassa entry inh)
Cc1ccc2nc3sc(C(=O)Nc4c(C)[nH]c(=O)[nH]c4=O)c(N)c3cc2c1	MARV entry inh inconclusive, Cycloheximide cs 31, Pf growth 96h 8.3µM
CC(C)(C)C1CCC(C(=O)Nc2ccc(N3CCOCC3)cc2N2CCOCC2)CC1 (centres undefined)	Pf growth 48h 10µM, Pf growth 96h inconclusive (no result: Shiga inhibitor, MARV entry inh, Lassa entry inh, Cycloheximide cs)
O=c1cc(CN2CCN(Cc3ccccc3)CC2)c2cc3c(cc2o1)CCC3	Lassa entry inh inconclusive, Pf growth 48h inconclusive
Cc1cccc(C(=O)Nc2cccc(C(=O)N3CCOCC3)c2)c1	MARV entry inh inconclusive (no result: Pf growth 48h)
CCOC(=O)C1(C)NC(c2ccc(OC)c(OC)c2)C2C(=O)N(CC)C(=O)C21 (centres undefined)	MARV entry inh inconclusive
Fc1ccccc1C1c2[nH]c3ccccc3c2CCN1Cc1cccn1-c1ncccn1 (centres undefined)	MARV entry inh 3.2µM, Lassa entry inh inconclusive, Pf growth 48h inconclusive
COc1ccc(/C=N\Nc2ccc([N+](=O)[O-])cc2[N+](=O)[O-])c(C(=O)O)c1OC	none (no result: MARV entry inh, Lassa entry inh)
O=S1(=O)CCN2C(=N1)Sc1c2ccc2c1CCCC2	Shiga inhibitor 69.5, Cycloheximide cs 24.8 (no result: Pf growth 48h, Pf growth 96h)
COc1ccc(OCCC(=O)Nc2ccc(S(N)(=O)=O)cc2)cc1	none
Cc1ccc(-n2c(SCC(=O)Nc3ccc4c(c3)OCO4)nnc2-c2cccs2)cc1	Pf growth 48h inconclusive (no result: Pf growth 96h)
O=C(C[n+]1ccc2ccccc2c1)Nc1cc(C(F)(F)F)ccc1Cl	MARV entry inh inconclusive, Pf growth 48h 1.31µM, Pf growth 96h inconclusive
COCCN(C(=O)Cc1ccc(OC)c(OC)c1)c1nc(-c2cc(OC)ccc2OC)cs1	Pf growth 48h inconclusive (no result: MARV entry inh, Lassa entry inh)
CCCCc1ccc(NC(=O)CSc2nc(=O)n(CCN3CCOCC3)c3c2CCC3)cc1	Pf growth 96h inconclusive (no result: Shiga inhibitor, Cycloheximide cs)
Cn1nc(-c2ccc(N3CCCCC3)c(NC(=O)c3ccc(Cl)cc3)c2)c2ccccc2c1=O	none (no result: Shiga inhibitor, Cycloheximide cs, Pf growth 48h, Pf growth 96h)
O=C(Cc1ccccc1)N1CCc2ccccc21	Shiga inhibitor 40, Cycloheximide cs 27 (no result: Pf growth 48h)
COc1cc(C(CCN2CCN(c3ccccc3)CC2)c2c(OC)cc(OC)c3c(C)cc(=O)oc23)cc(OC)c1OC (centres undefined)	Pf growth 48h 2.6µM, Pf growth 96h 3.7µM (no result: MARV entry inh, Lassa entry inh)
COc1cc2ccccc2cc1C(=O)Nc1ccc(N2CCN(C(=O)C(C)C)CC2)cc1	Pf growth 48h 12µM, Pf growth 96h 15µM (no result: MARV entry inh, Lassa entry inh)
CC(=O)c1ccc(OCc2cc(C(=O)N(C)C(C)c3ccon3)no2)cc1 (centres undefined)	none (no result: Shiga inhibitor, Cycloheximide cs, Pf growth 48h, Pf growth 96h)
CC(=O)Nc1cccc(-c2cc(C)c3cc4c(cc3n2)OCO4)c1	Shiga inhibitor 109, MARV entry inh inconclusive, Lassa entry inh inconclusive, Cycloheximide cs 37
CCCCCCCCC(=O)N/N=C(\C)c1cccnc1	none
COc1cc(/C=C/C(=O)c2ccc(NS(=O)(=O)c3ccc(C)cc3)cc2)cc(OC)c1O	MARV entry inh inconclusive, Lassa entry inh inconclusive, Pf growth 48h 12µM, Pf growth 96h inconclusive
Cc1cc(N2C(=O)C(=O)/C(=C(/O)c3ccc(F)cc3)C2c2ccc(Cl)cc2)no1 (centres undefined)	Pf growth 48h 13µM
CCn1ncc([C@@H]2C[C@H]3CN(Cc4cccc(Cl)c4)C(=O)[C@]34CCCN24)c1C	Pf growth 48h inconclusive
CCS(=O)(=O)Nc1ccc(C2=NN(C(=O)c3ccccc3)C(c3cccs3)C2)cc1 (centres undefined)	Pf growth 48h inconclusive, Pf growth 96h inconclusive (no result: MARV entry inh, Lassa entry inh)
O=S(=O)(NCc1csc(-c2cccs2)n1)c1cccc(C(F)(F)F)c1	none (no result: MARV entry inh, Lassa entry inh)
COc1ccc(C(=O)NN/C(C)=C/C(=O)c2ccccc2)cc1	Cycloheximide cs 11, Pf growth 48h inconclusive, Pf growth 96h inconclusive
CCCc1cc(=O)[nH]c(SCC(=O)Nc2ccc(OCc3ccccc3)cc2)n1	none (no result: Shiga inhibitor, MARV entry inh, Lassa entry inh, Cycloheximide cs)
CC(=O)Nc1nc(-c2ccccc2)nc(C)c1C(C)=O	Pf growth 96h 1.9µM
CCCCn1c(O)c(N=NC(=O)c2ccncc2)c2cc(Br)ccc21	Pf growth 96h inconclusive
COc1ccc(CC(NC(C)=O)C(=O)NC2CCN(C(=O)Nc3ccccc3Cl)CC2)cc1OC (centres undefined)	none (no result: Pf growth 48h)
Cc1nc(-c2ccc(C(=O)Nc3ccccc3F)cc2)cs1	MARV entry inh inconclusive, Lassa entry inh inconclusive
Cc1cc(OC(F)F)ccc1NC(=O)Nc1ccc2c(c1)OCO2	Pf growth 96h inconclusive (no result: MARV entry inh, Lassa entry inh)
COc1ccc(CC(=O)Nc2cc(C)ccn2)cc1OC	none (no result: Shiga inhibitor, Cycloheximide cs, Pf growth 48h, Pf growth 96h)
CC1(C)CC(=O)C(N=Nc2cccc([N+](=O)[O-])c2)=C(O)C1	Shiga inhibitor 63.4, MARV entry inh inconclusive, Lassa entry inh inconclusive, Cycloheximide cs 45.3
